The list is not random: actives were taken first. Their share in the collection is about 4.1%.
DAX1 inh-1: NR0B1 (DAX1) inhibition. P51843. AID 504766. HEK293 Gal4-DAX1 luciferase reporter, luminescence. inhibition, % at 6.75 µM. 340,000 compounds, 0.99% hits;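 active = inhibition above the mean over all tested compounds plus 3 SD, cut at about 4.2% in these data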;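 also: 0% = DAX1-transfected cells with DMSO and 100% = empty-vector control cells with DMSO; inhibition shows as a rise in luminescence from relieved DAX1 repression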
Target sequence (P51843 207-470 limits assumed): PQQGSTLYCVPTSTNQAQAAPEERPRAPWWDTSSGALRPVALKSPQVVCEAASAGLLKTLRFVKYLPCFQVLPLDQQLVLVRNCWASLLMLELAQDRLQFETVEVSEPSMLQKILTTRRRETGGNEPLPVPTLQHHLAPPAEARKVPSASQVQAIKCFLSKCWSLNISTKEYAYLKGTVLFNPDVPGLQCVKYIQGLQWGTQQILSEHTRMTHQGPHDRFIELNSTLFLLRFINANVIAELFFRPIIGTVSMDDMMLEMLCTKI
hcDAF-12 act: H. contortus DAF-12 activation, primary screen | activation, % at 6.8 µM | HEK293 hcDAF-12 lit1-tk-luc reporter, luminescence; 0% DMSO, 100% Δ7-dafachronic acid | 370,000 compounds, 1.4% hits;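 active = activation above the mean of all tested compounds plus 3 SD, cut at about 5.5% in these data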;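 also: 100% = response to 3 µM Δ7-dafachronic acid high control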
DAX1 inh-2: blocks DAX1 repression of SF-1 activated StAR promoter. HEK293T StAR-luciferase reporter, SF-1/DAX-1 repression relief. inhibition, % at 6.8 µM. 370,000 compounds, 1.1% hits. AID 652010;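 active = inhibition above the mean over all tested compounds plus 3 SD, cut at about 3.6% in these data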;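 also: 0% = DAX-1 cells with DMSO and 100% = cells lacking DAX-1 with DMSO; higher inhibition means more luminescence from relief of DAX-1 repression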
ssDAF-12 act: S. stercoralis DAF-12 activation, primary screen; activation, % at 6.8 µM; 370,000 compounds, 1% hits; HEK293 ssDAF-12/GRIP1 lit1-tk-luc reporter, luminescence; % of 3 µM dafachronic acid response;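 active = activation above the mean over all tested compounds plus 3 SD, cut at about 0.9% in these data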;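 also: 0% = DMSO-only wells and 100% = 3 µM delta7-dafachronic acid wells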
hgDAF12 agonist: agonists of H. glycines DAF-12 nuclear receptor | HEK293 GAL4-hgDAF12 UAS-luciferase reporter, agonist luminescence; normalized to butyrate control | activation, % at 6.8 µM | 370,000 compounds, 1.8% hits;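 active = activation above a cutoff set at the mean of all screened compounds plus 3 SD, cut at about 10% in these data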;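 also: 0% = DMSO wells and 100% = sodium butyrate wells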
LXRb hcDAF ctr: counter-screen for hcDAF-12 agonists: agonists of human LXR-beta; shares compounds with hcDAF-12 act; HEK293 Gal4-LXR tk-luc reporter, luminescence, 24 h; normalized: DMSO 0%, positive control 100%; activation, % at 6.8 µM; 3,400 tested, under 10 active; AID 743027;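 active = mean percent activation of the reporter above a cutoff set as the average over tested compounds plus their standard deviation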
hcDAF12 conf: confirmation of H. contortus DAF-12 agonists | 3,400 compounds, 61% hits | activation, % at 6.8 µM | shares compounds with hcDAF-12 act | HEK293 hcDAF-12 lit1-tk-luc reporter, luminescence; % of Δ7-dafachronic acid response | AID 743032;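 active = mean activation across triplicate tests above the threshold derived from the earlier primary screen, cut at about 5.5% in these data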;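 also: 0% = DMSO only wells and 100% = 3 µM Δ7-dafachronic acid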
hgDAF12 conf: hgDAF-12 agonism, confirmation assay. shares compounds with hgDAF12 agonist. HEK293 GAL4-hgDAF12 luciferase reporter, agonist mode; percent of butyrate response. activation, % at 6.8 µM. 3,300 compounds, 80% hits. AID 743050;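 active = mean activation over triplicate wells above the hit cutoff derived from the earlier primary screen, cut at about 11% in these data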;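 also: 0% = DMSO low control and 100% = 2 mM sodium butyrate high control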
LXRb DAF12 ctr: LXR-beta agonism as DAF-12 counter-screen; AID 743051; activation, % at 6.8 µM; HEK293 Gal4-LXR luciferase reporter, 24 h; 3,300 tested, under 10 active; shares compounds with hgDAF12 agonist;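 active = mean activation of the triplicate above a set limit carried over from the primary screen, none filed active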
* marks the source's active call; other numbers are inactive results; . = no result given.

SMILES	DAX1 inh-1	hcDAF-12 act	DAX1 inh-2	ssDAF-12 act	hgDAF12 agonist	LXRb hcDAF ctr	hcDAF12 conf	hgDAF12 conf	LXRb DAF12 ctr
O=C(Nc1ccccc1)c1cc2ccccc2s1	3	10*	4.2*	1.1*	22*	2	11*	20*	1
Nc1nonc1N/N=C/c1c(O)ccc2ccccc12	-2	-2	-1	-1	-2	.	.	.	.
O=C(Cn1ncc(Cl)c(Cl)c1=O)c1ccc(Cl)cc1	-1	0	-1	0	-1	.	.	.	.
CCOc1ccc(/C=C2/Sc3ccc(C(=O)NCC4CCCO4)cc3N(C)C2=O)cc1OC (centres undefined)	0	-4	-2	-2	-5	.	.	.	.
COc1ccc(NC(=O)n2ncc3c(C)cccc32)cc1	4	12*	3	0	14*	1	11*	21*	1
O=[N+]([O-])c1ccc(S(=O)(=O)Nc2nc(-c3ccccc3)cs2)cc1	0	-1	0	0	-2	.	.	.	.
O=C(CSc1ncnc2ccccc12)c1cccs1	1	16*	1	2.4*	19*	1	8.8*	17*	1
COc1cccc(/C=C/c2ccc3cccc(O)c3n2)c1	1	9.0*	0	1.5*	14*	2	8.5*	24*	1
NC(=O)CSc1nnnn1-c1cccc(Cl)c1	1	-2	0	-1	1	.	.	.	.
CC(=O)c1ccc(OCc2cc(=O)n3ccsc3n2)cc1	4	9.8*	1	-1	9	0	3	.	.
O=C(Nc1ccc2c(c1)OCO2)c1noc2c1CCCC2	2	8.1*	2	1	15*	2	8.5*	16*	1
O[C@H](COc1cccc(Br)c1)CN1CCC(C(O)(c2ccccc2)c2ccccc2)CC1	.	-2	-1	-2	0	.	.	.	.
Cc1ccc(C)c(C2=CSC3=NS(=O)(=O)CCN23)c1	1	-1	1	-1	1	.	.	.	.
Cc1c(C(=O)Oc2ccc(-c3cnc4ccccc4n3)cc2)cccc1[N+](=O)[O-]	0	-1	0	0	1	.	.	.	.
Oc1cccc(/C=C/c2ccc3cccc(O)c3n2)c1	3	26*	3.6*	4.7*	23*	2	21*	28*	1
O=[N+]([O-])c1cccc(-c2cc(-c3cc(Br)ccc3O)[nH]n2)c1	-1	-2	-1	-1	-1	.	.	.	.
CCCCN(C)C(=O)c1cc2cc3ccc(OC)cc3nc2s1	-1	7.0*	3	0	17*	1	7.1*	16*	1
CC(=O)O[C@H]1[C@H](OC(C)=O)C[C@]2(OC(C)=O)C[C@H]1OC2=O	.	-2	.	-1	2	.	.	.	.
CCOC(=O)CC[C@H]1CC[C@]2(CCCN(C(=O)C(C)(C)C)C2)O1	.	1	0	0	0	.	.	.	.
COc1cccc(C(=O)Nc2ccc3ccccc3c2)c1	-2	7.5*	2	0	17*	2	9.9*	24*	2
O=C(NCCN1C(=O)C2C3C=CC(C3)C2C1=O)Nc1ccccc1 (centres undefined)	0	-1	2	-2	1	.	.	.	.
CCN1CCN(c2nc3c(C)cccn3c(=O)c2/C=C(\C#N)S(=O)(=O)c2ccccc2)CC1	0	0	0	-1	3	.	.	.	.
CCCCOCCCNC(=O)C[C@H]1C[C@@]2(C(=O)OC)C(=C[C@H](C(C)(C)C)O[C@@H]2C)N(CCC2=CCCCC2)C1=O	.	-2	0	-1	-1	.	.	.	.
CC(C)c1ccc(OCc2nc(-c3ccccn3)no2)c(Br)c1	0	7.6*	4.1*	0.9*	15*	1	7.0*	16*	1

Source: PubChem (The Scripps Research Institute Molecular Screening Center)
